Records with an inconclusive call do not appear. The source made the active and inactive calls. Calls follow the shape of the dose curve; as a rule, active = well fitted inhibition curve with a large enough effect; inconclusive = small, poorly fitted or top-dose-only effect, or another doubt; inactive = no such curve, though single readings can be large or run the other way.
target: Neuropeptide S receptor (Homo sapiens) (UniProt Q6W5P4); assay: Confirmation Concentration-Response Assay for Antagonists of the Neuropeptide S Receptor: Robust Characterization of Calcium Signal Transduction; conditions: CHO-NPSR cells, NPS-induced calcium fluorescence (FDSS); series mostly up to 31.6 µM
Sequence (Q6W5P4 whole entry, looked up): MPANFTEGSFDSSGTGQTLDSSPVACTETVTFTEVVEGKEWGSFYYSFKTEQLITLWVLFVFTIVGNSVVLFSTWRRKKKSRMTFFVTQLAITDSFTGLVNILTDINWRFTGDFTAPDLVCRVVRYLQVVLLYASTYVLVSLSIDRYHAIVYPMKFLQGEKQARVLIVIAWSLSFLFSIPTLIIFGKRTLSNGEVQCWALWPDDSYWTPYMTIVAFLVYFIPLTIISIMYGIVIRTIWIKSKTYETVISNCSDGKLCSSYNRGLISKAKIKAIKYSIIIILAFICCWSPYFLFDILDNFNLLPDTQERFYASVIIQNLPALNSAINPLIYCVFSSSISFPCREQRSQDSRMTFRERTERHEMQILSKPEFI
From the text: NIH Chemical Genomics Center [NCGC] NIH Molecular Libraries Probe Production centers Network [MLPCN] MLPCN Grant: X01-DA026210-01 Assay Submitter (PI): Heilig, Markus Alexander NCGC Assay Overview: Neuropeptide S receptor (NPSR), previously known as GPR154, is a recently de-orphanized G protein coupled receptor. Its endogenous ligand is the 20 amino acids peptide Neuropeptide S (NPS). […] NPS and its receptor are found in various tissues. Specifically they are highly expressed in brain areas that have been implicated in modulation of arousal, stress and anxiety. Central administration of NPS in mice produces an unusual profile of activity by inducing wakefulness and arousal, while at the same time suppressing anxiety. Therefore, NPSR may represent a novel drug target for the treatment of sleep and anxiety disorders. To identify NPSR antagonists, we developed a cell-based assay with transfected NPS receptor. NPS can stimulate the production of cAMP as well as release intracellular calcium in Chinese hamster ovary cells stably expressing NPS receptor. This change in intracellular calcium can be detected using a calcium indicator dye on a calcium imaging plate reader system (FDSS). This particular assay uses a high density of sampling across concentration-response space to establish more confidence estimates of potency.
NCGC Assay Protocol Summary: A Chinese hamster ovary (CHO) cell line stably expressing the NPS receptor (CHO-NPSR) was obtained from Dr. Heilig lab at NIAAA and maintained in F-12 Kaighn's media (Invitrogen, Carlsbad, CA, 21127) supplemented with 10 % FBS, 100 units/ml penicillin, 100 ug/ml streptomycin and 250 ug/ml geneticin at 37C, 5% CO2 in a humidified atmosphere. Before the assay, aliquots of cells were frozen and stored at -135C. The assay was performed on a FDSS-7000 kinetic plate reader in 1536-well format. For both agonist (1-220s) and antagonist (221-400s) phases, the maximums of kinetic fluorescence responses were converted separately into text files using the instrument's software data export utility. Data for agonist response were normalized to the controls for basal activity (DMSO only) and 100% activation (NPS). […] AC50 values were determined from concentration-response data modeled with the standard Hill equation. NPS 1536-well FDSS assay protocol: (1) Frozen CHO-NPSR cells were thaw, washed once with fresh media and resuspended in F-12 Kaighn's media supplemented with 10 % FBS, 100 units/ml penicillin and 100 ug/ml streptomycin. Cells were plated at 3 ul/well (1200 cells) to black, clear-bottom, tissue-culture treated 1536-well plates, and then cultured at 37C, 5 % CO2 for 16 to 30 hours. (2) Add 3 ul of calcium dye (from High Performance PBX Calcium Assay Kit, BD Biosciences). The calcium dye was prepared according to the manufactory's instruction. (3) Incubation at 37C, 5 % CO2 for 60 to 120 min. (4) Load plates to FDSS-7000. The following steps were performed on FDSS-7000. (5) Record fluorescent background (Ex 480 nm, Em 520-560 nm) for 10 s. (6) Add 23 nl/well of compound in DMSO solution. The final titration for each compound was between 0.6 nM and 46 uM. Record agonist response for 210 s. (7) Add 2 ul of stimulation reagent (1X HBSS buffer, 0.1% BSA, 60 nM NPS). Record antagonist response for 140 s. Keywords: MLSMR, MLPCN, NIH Roadmap, qHTS, NCGC, NPS, Neuropeptide S Antagonists

Potency, inactive:
COc1cccc(C2C(C#N)=C(NC(=O)NCc3ccccc3)Oc3ccc4ccccc4c32)c1 (stereo not given)
COc1cccc(C2C(C#N)=C(NC(=O)CCc3ccccc3)Oc3ccc4ccccc4c32)c1 (stereo not given)

Potency, active:
O=C(Nc1ncnc2c1C(c1ccccc1)c1c(ccc3ccccc13)O2)c1ccccc1 (stereo not given) 4920 nM
N=c1c2c(ncn1-c1ccccc1)Oc1ccc3ccccc3c1C2c1ccc2c(c1)OCCO2 (stereo not given) 276 nM
COc1cccc(C2c3c(ncn(-c4cccc(C#N)c4)c3=N)Oc3ccc4ccccc4c32)c1 (stereo not given) 2760 nM
COc1cccc(C2c3c(ncn(-c4ccc5c(c4)OCO5)c3=N)Oc3ccc4ccccc4c32)c1 (stereo not given) 43.8 nM
N=c1c2c(ncn1-c1ccccc1)Oc1ccc3ccccc3c1C2c1ccc2c(c1)OCO2 (stereo not given) 619 nM
COc1cccc(C2c3c(ncn(-c4ccccc4)c3=N)Oc3ccc4ccccc4c32)c1OC (stereo not given) 981 nM
COc1cccc(C2c3c(ncn(-c4ccccc4C(C)(C)C)c3=N)Oc3ccc4ccccc4c32)c1 (stereo not given) 1740 nM
COc1ccc(C2c3ccc4ccccc4c3Oc3ncn(CCN4CCOCC4)c(=N)c32)cc1OC (stereo not given) 3480 nM
COc1cccc(C2c3c(ncn(-c4cccc(F)c4)c3=N)Oc3ccc4ccccc4c32)c1 (stereo not given) 69.5 nM
Cc1nc2ccccn2c1C(O)(c1ccccc1)c1ccccc1 11300 nM
COc1cccc(C2c3c(ncn(-c4ccc(C)cc4)c3=N)Oc3ccc4ccccc4c32)c1 (stereo not given) 2460 nM
O=C(c1ccccc1)N(C(=O)c1ccccc1)c1ncnc2c1C(c1ccccc1)c1c(ccc3ccccc13)O2 (stereo not given) 438 nM
COc1cccc(C2c3c(ncn(-c4cccnc4)c3=N)Oc3ccc4ccccc4c32)c1 (stereo not given) 1740 nM
COc1cccc(C2c3c(ncn(-c4ccc(C#N)cc4)c3=N)Oc3ccc4ccccc4c32)c1 (stereo not given) 1390 nM
Nc1ncnc2c1C(c1ccccc1)c1c(ccc3ccccc13)O2 (stereo not given) 139 nM
COc1cccc(C2c3c(ncn(-c4ccccc4C#N)c3=N)Oc3ccc4ccccc4c32)c1 (stereo not given) 3100 nM
N#CC1=C(NC=NCc2ccccc2)Oc2ccc3ccccc3c2C1c1ccccc1 (stereo not given) 779 nM
COc1cccc(C2c3c(ncn(-c4ccncc4)c3=N)Oc3ccc4ccccc4c32)c1 (stereo not given) 3910 nM
S=P(c1ccccc1)(c1ccccc1)c1c[n+](C/C=C/c2ccccc2)c2ccccn12 31.8 nM
COc1cccc(C2c3c(ncn(-c4cccc(Br)c4)c3=N)Oc3ccc4ccccc4c32)c1 (stereo not given) 2460 nM
COc1ccc(C2c3c(ncn(CCN4CCOCC4)c3=N)Oc3ccc4ccccc4c32)cc1OC (stereo not given) 438 nM
COc1cccc(C2c3c(ncn(-c4ccccc4SC)c3=N)Oc3ccc4ccccc4c32)c1 (stereo not given) 24.6 nM
COc1cccc(C2c3c(ncn(-c4ccc(NC(C)=O)cc4)c3=N)Oc3ccc4ccccc4c32)c1 (stereo not given) 4380 nM
CCOc1ccc(C2c3c(ncn(-c4ccccc4)c3=N)Oc3ccc4ccccc4c32)cc1OCC (stereo not given) 2460 nM
N=c1c2c(ccn1CCc1ccccc1)Oc1ccc3ccccc3c1C2c1ccccc1 (stereo not given) 492 nM
COc1cccc(C2c3c(ncn(CCCN4CCOCC4)c3=N)Oc3ccc4ccccc4c32)c1 (stereo not given) 1390 nM
COc1cccc(C2c3c(ncn(-c4ccccc4Cl)c3=N)Oc3ccc4ccccc4c32)c1 (stereo not given) 4380 nM
COc1ccc(-n2cnc3c(c2=N)C(c2cccc(OC)c2)c2c(ccc4ccccc24)O3)cc1 (stereo not given) 1740 nM
COc1cccc(C2c3c(ncn(-c4cccc(Cl)c4)c3=N)Oc3ccc4ccccc4c32)c1 (stereo not given) 4380 nM
COc1cccc(C2c3c(ncn(-c4cccc(C)c4)c3=N)Oc3ccc4ccccc4c32)c1 (stereo not given) 3910 nM
CCOC(=O)CCCC(=O)Nc1ncnc2c1C(c1ccccc1)c1c(ccc3ccccc13)O2 (stereo not given) 2200 nM
COc1ccccc1C1c2c(ncn(-c3ccccc3)c2=N)Oc2ccc3ccccc3c21 (stereo not given) 4920 nM
COc1ccc(C2c3ccccc3Oc3ncn(CCN4CCOCC4)c(=N)c32)cc1OC (stereo not given) 619 nM
Fc1ccc(-c2c(P(=S)(c3ccccc3)c3ccccc3)n3ccccc3[n+]2C/C=C/c2ccccc2)cc1 20.1 nM
COc1cccc(C2c3c(ncn(-c4ccccc4-c4ccccc4)c3=N)Oc3ccc4ccccc4c32)c1 (stereo not given) 8740 nM
COc1ccc(C2c3c(ncn(CCCc4ccccc4)c3=N)Oc3ccc4ccccc4c32)cc1OC (stereo not given) 3910 nM
COc1cccc(C2c3c(ncn(-c4ccc(Br)cc4)c3=N)Oc3ccc4ccccc4c32)c1 (stereo not given) 3100 nM
COc1cccc(C2c3c(ncn(-c4ccccc4OC)c3=N)Oc3ccc4ccccc4c32)c1 (stereo not given) 1240 nM

— PubChem BioAssay AID434931 (National Center for Advancing Translational Sciences (NCATS), 2010)
